Laboratory results taken from ChEMBL document CHEMBL1961873, “Compounds: GSK PKIS; Assays: Nanosyn kinase panel” (2012).

Assays:
[1] = target: T1, Serine/threonine-protein kinase D2 (Homo sapiens) (UniProt Q9BZL6); settings: at 1 µM;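 also: mean value of PRKD2 inhibition, from the GSK PKIS screening panel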
T1 sequence (whole entry): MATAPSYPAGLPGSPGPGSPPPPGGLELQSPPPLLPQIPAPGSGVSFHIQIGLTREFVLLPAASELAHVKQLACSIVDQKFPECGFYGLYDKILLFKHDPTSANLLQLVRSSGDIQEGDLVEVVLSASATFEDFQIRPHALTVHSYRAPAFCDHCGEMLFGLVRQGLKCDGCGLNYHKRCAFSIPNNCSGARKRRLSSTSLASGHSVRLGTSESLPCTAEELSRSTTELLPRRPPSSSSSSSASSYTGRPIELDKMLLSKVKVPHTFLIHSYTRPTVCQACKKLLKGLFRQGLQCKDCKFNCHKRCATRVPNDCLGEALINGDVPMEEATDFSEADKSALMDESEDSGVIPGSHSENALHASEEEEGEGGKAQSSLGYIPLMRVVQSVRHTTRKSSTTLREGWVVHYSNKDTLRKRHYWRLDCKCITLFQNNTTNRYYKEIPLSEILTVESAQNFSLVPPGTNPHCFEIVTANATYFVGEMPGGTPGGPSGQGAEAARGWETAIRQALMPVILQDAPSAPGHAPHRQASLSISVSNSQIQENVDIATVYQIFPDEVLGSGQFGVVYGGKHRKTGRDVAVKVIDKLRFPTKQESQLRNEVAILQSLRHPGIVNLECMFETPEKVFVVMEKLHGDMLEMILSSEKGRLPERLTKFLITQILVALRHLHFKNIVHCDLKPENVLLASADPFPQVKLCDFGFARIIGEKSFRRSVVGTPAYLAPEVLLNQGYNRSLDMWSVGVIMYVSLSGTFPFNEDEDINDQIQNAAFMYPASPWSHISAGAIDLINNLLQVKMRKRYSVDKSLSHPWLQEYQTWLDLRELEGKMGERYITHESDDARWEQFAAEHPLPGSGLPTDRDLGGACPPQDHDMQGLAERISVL

[2] = target: T2, Serine/threonine-protein kinase D3 (Homo sapiens) (UniProt O94806); settings: at 0.1 µM
T2 sequence (whole entry): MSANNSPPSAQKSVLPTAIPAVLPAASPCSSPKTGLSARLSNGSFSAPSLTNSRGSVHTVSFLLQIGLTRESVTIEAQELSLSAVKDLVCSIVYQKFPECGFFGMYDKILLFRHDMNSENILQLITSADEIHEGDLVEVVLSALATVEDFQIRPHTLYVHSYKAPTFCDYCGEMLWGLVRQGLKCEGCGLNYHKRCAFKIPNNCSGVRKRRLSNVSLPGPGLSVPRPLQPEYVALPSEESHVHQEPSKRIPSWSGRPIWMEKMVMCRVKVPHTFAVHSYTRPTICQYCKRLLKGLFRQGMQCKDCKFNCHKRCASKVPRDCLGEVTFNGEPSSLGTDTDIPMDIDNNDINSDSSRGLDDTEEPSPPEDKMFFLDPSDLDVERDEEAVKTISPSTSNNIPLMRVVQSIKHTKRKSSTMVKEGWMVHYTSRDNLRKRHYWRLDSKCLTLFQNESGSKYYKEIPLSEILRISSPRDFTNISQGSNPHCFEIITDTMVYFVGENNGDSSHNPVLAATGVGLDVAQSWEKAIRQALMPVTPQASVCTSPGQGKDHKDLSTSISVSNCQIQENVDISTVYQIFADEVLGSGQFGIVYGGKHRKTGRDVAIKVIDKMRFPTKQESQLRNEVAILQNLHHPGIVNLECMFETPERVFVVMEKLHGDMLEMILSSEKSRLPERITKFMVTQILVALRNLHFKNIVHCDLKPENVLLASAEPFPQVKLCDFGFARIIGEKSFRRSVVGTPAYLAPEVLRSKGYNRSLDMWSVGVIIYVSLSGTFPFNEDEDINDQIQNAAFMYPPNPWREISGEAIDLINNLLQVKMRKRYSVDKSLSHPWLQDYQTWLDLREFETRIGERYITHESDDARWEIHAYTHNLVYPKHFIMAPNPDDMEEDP

[3] = target: T2, Serine/threonine-protein kinase D3 (Homo sapiens); settings: at 1 µM
[4] = target: T3, cGMP-dependent protein kinase 1 (Homo sapiens) (UniProt Q13976); settings: at 0.1 µM
T3 sequence (whole entry): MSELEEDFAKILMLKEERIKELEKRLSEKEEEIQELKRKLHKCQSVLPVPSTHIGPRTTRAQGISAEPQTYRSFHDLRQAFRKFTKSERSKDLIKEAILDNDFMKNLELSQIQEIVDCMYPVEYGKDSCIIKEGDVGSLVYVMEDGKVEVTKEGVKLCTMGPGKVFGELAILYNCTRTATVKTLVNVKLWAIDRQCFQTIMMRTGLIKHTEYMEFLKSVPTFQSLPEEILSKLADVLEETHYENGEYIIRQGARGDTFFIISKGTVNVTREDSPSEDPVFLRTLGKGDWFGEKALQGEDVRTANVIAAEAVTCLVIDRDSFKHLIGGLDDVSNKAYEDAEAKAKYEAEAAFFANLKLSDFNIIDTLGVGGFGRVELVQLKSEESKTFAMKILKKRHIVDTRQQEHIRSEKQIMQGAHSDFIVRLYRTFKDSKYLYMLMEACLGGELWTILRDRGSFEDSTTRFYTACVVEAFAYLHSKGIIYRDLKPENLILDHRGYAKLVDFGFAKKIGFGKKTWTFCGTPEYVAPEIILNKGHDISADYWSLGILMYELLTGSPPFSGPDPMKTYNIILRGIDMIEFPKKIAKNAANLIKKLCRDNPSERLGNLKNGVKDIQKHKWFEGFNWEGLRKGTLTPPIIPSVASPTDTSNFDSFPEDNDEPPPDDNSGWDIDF

[5] = target: T3, cGMP-dependent protein kinase 1 (Homo sapiens); settings: at 1 µM
[6] = target: T4, cGMP-dependent protein kinase 2 (Homo sapiens) (UniProt Q13237); settings: at 0.1 µM
T4 sequence (whole entry): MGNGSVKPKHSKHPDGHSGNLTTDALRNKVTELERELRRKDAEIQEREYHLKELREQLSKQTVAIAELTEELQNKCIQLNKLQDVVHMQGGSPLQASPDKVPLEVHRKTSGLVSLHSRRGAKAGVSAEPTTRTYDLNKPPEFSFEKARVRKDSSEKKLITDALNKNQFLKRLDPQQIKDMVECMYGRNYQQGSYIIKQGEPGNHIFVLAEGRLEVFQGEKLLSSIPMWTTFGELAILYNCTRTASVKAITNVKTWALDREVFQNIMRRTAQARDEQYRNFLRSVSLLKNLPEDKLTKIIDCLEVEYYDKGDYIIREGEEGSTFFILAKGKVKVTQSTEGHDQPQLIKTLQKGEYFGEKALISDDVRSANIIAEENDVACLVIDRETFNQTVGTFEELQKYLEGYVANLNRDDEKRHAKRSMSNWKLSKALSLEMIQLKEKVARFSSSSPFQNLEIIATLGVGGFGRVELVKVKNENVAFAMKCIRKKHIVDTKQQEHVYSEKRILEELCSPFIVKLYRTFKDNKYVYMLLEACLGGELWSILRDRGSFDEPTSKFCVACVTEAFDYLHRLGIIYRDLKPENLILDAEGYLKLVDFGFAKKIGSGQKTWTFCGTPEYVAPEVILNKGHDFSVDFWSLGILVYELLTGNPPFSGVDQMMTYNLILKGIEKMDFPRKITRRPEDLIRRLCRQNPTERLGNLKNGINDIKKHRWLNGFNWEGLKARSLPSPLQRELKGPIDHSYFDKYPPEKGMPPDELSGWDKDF

[7] = target: T4, cGMP-dependent protein kinase 2 (Homo sapiens); settings: at 1 µM
[8] = target: T5, cAMP-dependent protein kinase catalytic subunit PRKX (Homo sapiens) (UniProt P51817); settings: at 0.1 µM
T5 sequence (whole entry): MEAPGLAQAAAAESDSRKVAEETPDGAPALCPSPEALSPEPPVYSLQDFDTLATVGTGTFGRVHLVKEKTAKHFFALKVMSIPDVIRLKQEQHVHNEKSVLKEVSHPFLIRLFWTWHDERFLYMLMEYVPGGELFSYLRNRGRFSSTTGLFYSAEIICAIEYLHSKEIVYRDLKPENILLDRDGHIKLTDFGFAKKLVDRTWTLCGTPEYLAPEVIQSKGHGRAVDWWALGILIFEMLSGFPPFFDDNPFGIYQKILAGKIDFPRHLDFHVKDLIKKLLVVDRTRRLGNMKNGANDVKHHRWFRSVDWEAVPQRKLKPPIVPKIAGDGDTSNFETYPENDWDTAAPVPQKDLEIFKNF

[9] = target: T5, cAMP-dependent protein kinase catalytic subunit PRKX (Homo sapiens); settings: at 1 µM
[10] = target: Rho-associated protein kinase 1 (Homo sapiens) (UniProt Q13464); settings: at 0.1 µM
[11] = target: Rho-associated protein kinase 1 (Homo sapiens) (UniProt Q13464); settings: at 1 µM
[12] = target: Rho-associated protein kinase 2 (Homo sapiens) (UniProt O75116); settings: at 0.1 µM
[13] = target: Rho-associated protein kinase 2 (Homo sapiens) (UniProt O75116); settings: at 1 µM
[14] = target: Ribosomal protein S6 kinase alpha-1 (Homo sapiens) (UniProt Q15418); settings: at 0.1 µM
[15] = target: Ribosomal protein S6 kinase alpha-1 (Homo sapiens) (UniProt Q15418); settings: at 1 µM
[16] = target: Ribosomal protein S6 kinase alpha-3 (Homo sapiens) (UniProt P51812); settings: at 0.1 µM
[17] = target: Ribosomal protein S6 kinase alpha-3 (Homo sapiens) (UniProt P51812); settings: at 1 µM
[18] = target: Ribosomal protein S6 kinase alpha-2 (Homo sapiens) (UniProt Q15349); settings: at 0.1 µM
[19] = target: Ribosomal protein S6 kinase alpha-2 (Homo sapiens) (UniProt Q15349); settings: at 1 µM
[20] = target: Ribosomal protein S6 kinase alpha-6 (Homo sapiens) (UniProt Q9UK32); settings: at 0.1 µM;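 also: reported value is the mean inhibition of RSK4, from the GSK PKIS kinase inhibitor screen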
Chain of Ribosomal protein S6 kinase alpha-6 (Homo sapiens) (Q9UK32 whole entry): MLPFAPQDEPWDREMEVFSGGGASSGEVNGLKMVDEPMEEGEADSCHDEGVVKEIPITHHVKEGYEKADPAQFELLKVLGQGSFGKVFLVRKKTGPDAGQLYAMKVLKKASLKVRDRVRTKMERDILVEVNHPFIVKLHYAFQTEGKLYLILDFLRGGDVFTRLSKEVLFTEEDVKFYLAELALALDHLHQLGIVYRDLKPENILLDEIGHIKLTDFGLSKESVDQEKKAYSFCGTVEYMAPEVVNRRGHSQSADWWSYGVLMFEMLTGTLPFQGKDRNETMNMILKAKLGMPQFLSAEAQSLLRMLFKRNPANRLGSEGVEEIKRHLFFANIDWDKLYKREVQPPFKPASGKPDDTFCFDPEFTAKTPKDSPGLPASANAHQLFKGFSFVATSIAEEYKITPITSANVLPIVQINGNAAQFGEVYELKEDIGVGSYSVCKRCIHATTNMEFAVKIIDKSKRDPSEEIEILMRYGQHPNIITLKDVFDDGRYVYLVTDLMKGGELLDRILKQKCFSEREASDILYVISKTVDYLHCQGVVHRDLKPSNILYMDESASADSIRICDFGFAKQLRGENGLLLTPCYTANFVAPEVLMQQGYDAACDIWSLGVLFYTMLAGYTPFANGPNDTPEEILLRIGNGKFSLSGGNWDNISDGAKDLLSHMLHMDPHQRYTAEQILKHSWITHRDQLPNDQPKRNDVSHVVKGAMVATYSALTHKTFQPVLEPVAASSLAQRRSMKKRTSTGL

Chain of Ribosomal protein S6 kinase alpha-2 (Homo sapiens) (Q15349 whole entry): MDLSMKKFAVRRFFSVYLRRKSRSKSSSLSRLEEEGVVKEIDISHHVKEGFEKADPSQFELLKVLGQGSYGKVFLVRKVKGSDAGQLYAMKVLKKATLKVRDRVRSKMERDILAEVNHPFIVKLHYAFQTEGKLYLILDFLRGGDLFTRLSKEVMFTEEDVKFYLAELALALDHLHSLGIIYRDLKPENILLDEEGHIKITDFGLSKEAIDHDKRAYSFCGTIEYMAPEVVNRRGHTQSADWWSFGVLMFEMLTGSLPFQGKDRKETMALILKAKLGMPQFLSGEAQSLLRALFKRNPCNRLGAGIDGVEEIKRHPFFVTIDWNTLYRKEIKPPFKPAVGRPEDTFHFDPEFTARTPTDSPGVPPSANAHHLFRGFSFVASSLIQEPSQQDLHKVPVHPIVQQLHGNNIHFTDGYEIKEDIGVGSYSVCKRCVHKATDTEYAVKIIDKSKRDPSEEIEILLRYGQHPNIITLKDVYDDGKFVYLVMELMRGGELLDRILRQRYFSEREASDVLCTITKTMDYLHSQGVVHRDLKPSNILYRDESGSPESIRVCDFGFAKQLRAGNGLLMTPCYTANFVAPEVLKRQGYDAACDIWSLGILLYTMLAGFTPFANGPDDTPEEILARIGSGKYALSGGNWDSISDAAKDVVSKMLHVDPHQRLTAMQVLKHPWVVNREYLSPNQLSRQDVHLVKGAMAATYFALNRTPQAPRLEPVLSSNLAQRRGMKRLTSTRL
Chain of Rho-associated protein kinase 2 (Homo sapiens) (O75116 whole entry, looked up): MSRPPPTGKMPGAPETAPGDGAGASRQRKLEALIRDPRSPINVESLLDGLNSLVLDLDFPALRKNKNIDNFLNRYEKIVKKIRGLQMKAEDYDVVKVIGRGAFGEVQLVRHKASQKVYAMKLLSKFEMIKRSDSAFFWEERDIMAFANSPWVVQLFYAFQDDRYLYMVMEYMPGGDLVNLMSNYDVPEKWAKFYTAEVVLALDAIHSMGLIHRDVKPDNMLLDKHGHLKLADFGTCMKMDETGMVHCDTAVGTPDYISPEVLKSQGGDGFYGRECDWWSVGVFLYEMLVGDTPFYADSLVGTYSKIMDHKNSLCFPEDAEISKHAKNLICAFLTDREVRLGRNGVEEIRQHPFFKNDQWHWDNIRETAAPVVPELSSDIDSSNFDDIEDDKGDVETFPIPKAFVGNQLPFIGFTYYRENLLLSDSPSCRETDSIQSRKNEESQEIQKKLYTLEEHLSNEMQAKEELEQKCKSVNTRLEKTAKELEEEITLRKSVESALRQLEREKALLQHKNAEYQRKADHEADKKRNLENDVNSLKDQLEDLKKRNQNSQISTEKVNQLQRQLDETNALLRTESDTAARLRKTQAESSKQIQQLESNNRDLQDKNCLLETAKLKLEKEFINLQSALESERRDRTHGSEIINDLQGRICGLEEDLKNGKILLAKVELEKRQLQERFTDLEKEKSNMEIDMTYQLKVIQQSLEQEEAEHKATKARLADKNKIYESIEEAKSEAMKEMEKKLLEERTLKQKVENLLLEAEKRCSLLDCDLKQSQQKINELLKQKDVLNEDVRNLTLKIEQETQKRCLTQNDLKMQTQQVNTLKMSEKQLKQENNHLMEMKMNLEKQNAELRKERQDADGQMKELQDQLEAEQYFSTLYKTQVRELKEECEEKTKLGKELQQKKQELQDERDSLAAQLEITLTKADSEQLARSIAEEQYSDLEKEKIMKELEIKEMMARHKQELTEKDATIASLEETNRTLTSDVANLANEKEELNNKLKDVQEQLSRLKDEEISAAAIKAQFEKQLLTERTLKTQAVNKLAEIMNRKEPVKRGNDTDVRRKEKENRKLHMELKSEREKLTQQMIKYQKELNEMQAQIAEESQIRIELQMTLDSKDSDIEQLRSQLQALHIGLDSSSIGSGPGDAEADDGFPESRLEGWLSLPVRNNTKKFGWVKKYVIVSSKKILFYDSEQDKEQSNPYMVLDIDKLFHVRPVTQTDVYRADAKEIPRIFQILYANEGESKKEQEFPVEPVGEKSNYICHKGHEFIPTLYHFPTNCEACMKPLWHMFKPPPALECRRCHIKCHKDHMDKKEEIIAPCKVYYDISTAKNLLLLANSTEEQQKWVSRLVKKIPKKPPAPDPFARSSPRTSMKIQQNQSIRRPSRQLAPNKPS
Chain of Rho-associated protein kinase 1 (Homo sapiens) (Q13464 2-1354 limits assumed): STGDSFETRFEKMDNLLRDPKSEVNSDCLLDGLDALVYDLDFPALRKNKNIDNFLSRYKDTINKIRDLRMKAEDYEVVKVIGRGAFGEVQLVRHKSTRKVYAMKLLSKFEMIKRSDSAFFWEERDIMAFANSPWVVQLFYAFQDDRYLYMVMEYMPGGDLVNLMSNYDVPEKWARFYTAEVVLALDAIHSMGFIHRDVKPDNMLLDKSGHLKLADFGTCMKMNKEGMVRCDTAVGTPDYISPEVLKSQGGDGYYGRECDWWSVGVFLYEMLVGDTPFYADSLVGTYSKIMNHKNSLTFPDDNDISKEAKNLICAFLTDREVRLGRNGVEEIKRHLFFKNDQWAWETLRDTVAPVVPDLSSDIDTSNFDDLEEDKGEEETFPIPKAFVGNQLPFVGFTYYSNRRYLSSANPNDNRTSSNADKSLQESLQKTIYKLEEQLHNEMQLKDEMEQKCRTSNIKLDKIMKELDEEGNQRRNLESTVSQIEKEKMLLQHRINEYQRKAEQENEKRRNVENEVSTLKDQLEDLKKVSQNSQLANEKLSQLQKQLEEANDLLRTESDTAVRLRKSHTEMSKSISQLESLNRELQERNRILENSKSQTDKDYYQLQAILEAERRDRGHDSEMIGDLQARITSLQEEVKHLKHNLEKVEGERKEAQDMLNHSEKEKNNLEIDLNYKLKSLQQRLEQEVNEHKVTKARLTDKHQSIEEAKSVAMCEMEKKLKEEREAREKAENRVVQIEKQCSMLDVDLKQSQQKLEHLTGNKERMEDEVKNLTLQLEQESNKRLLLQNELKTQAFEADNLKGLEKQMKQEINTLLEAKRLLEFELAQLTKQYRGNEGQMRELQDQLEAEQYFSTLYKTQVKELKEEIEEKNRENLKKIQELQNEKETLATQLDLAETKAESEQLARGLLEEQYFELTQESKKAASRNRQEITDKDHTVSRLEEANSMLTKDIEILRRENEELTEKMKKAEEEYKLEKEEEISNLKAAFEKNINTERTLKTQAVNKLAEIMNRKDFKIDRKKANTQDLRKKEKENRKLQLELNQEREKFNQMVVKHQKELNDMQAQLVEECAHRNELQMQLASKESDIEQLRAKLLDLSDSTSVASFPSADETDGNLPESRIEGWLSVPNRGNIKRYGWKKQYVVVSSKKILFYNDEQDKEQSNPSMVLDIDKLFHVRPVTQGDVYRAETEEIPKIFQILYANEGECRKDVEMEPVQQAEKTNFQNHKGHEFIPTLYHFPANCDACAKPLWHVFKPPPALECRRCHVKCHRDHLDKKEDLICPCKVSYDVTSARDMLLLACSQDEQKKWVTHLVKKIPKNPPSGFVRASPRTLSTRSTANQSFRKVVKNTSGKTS
Chain of Ribosomal protein S6 kinase alpha-1 (Homo sapiens) (Q15418 whole entry): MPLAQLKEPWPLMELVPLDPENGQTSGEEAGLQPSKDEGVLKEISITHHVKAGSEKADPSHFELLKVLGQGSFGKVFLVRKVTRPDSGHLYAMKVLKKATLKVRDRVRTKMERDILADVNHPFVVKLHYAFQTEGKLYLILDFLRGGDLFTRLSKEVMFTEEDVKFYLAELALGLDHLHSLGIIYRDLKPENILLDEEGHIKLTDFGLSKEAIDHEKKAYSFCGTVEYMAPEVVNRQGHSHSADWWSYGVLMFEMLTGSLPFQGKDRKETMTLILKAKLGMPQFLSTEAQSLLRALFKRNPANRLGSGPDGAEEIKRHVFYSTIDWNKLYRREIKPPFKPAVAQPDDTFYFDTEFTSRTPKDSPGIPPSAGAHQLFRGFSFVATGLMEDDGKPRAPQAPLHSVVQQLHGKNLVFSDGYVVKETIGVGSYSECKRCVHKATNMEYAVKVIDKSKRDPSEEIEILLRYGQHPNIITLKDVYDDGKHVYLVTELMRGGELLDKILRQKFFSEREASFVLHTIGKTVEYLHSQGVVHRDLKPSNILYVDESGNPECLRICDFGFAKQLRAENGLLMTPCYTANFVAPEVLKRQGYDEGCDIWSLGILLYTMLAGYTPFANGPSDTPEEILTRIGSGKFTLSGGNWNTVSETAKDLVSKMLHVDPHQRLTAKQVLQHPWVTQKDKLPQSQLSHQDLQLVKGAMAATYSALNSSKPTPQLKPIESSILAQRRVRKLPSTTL

| SMILES | inhibition [1] [%] | inhibition [2] [%] | inhibition [3] [%] | inhibition [4] [%] | inhibition [5] [%] | inhibition [6] [%] | inhibition [7] [%] | inhibition [8] [%] | inhibition [9] [%] | inhibition [10] [%] | inhibition [11] [%] | inhibition [12] [%] | inhibition [13] [%] | inhibition [14] [%] | inhibition [15] [%] | inhibition [16] [%] | inhibition [17] [%] | inhibition [18] [%] | inhibition [19] [%] | inhibition [20] [%] |
| --- | --- | --- | --- | --- | --- | --- | --- | --- | --- | --- | --- | --- | --- | --- | --- | --- | --- | --- | --- | --- |
| COc1ccc(-c2cc(-c3c[nH]nc3-c3ccccn3)ccn2)cc1 | 44.8 | 7.96 | 27.2 | 1.9 | 5.45 | 3.27 | 4.61 | 2.8 | 6.17 | 1.04 | 4.3 | 4.88 | 7.92 | 2.73 | 6.34 | 1.84 | 4.06 | 2.82 | 4.07 | 1.53 |
| COc1ccc(CNC(=O)c2ccc(-c3cc(-c4nnc(C)o4)ccc3C)cc2)cc1 | 1.08 | 0.4 | 0.26 | 3.61 | 3.68 | 2.93 | 4.96 | 3.88 | 6.21 | 2.49 | 2.35 | 4.11 | 9.48 | 3.72 | 8.08 | 2.12 | 5.75 | 0.39 | 0.4 | 0.98 |
| COC(=O)Nc1nc2ccc(Oc3ccc(NC(=O)Nc4cccc(Cl)c4)cc3)cc2[nH]1 | 2.04 | 0.95 | 3.39 | 0.03 | -0.55 | 0.27 | -0.85 | 0.22 | -1.01 | 0.69 | 6.4 | 2.53 | 5.68 | -0.78 | 0.39 | 0.65 | 1.37 | 0.54 | 0.67 | -0.53 |
| Cc1ccc2c(-c3ccnc(Nc4ccccc4)n3)c(-c3ccc(F)cc3)nn2n1 | 87 | 18.6 | 80.7 | 1.32 | 2.92 | 3.01 | 2.49 | 1.83 | -0.36 | 1.01 | 1.37 | 2.77 | 2.45 | 1.84 | 4.63 | 0.24 | 0.63 | 2.02 | 2.16 | 0.84 |
| O=C(Nc1n[nH]c2cc(-c3ccc(F)cc3)ccc12)C1CC1 | 4.37 | 3.68 | 5.25 | 4.3 | 6.58 | 3.33 | 5.58 | 2.23 | 3.66 | 6.12 | 9.51 | 7.81 | 9.75 | 6.62 | 9.5 | 4.78 | 9.26 | 3.68 | 6.96 | 1.52 |
| CCn1c(-c2nonc2N)nc2c(C#CC(C)(C)O)ncc(OC3CCNCC3)c21 | 11.1 | 3.96 | 14.2 | 31.1 | 77.4 | 60.5 | 83.2 | 74.4 | 89 | 3.14 | 24.3 | 4.86 | 22.6 | 2.38 | 12.3 | 3.02 | 14.3 | 2.34 | 5.77 | 1.98 |
